In PubChem BioAssay (NCI) one finds growth data, which are given here for 21 compounds.

Common to all, as to assay: NCI-60 one-dose screen, 48 h (100 = growth as untreated, 0 = no growth, -100 = all killed)
One assay concerns HL-60(TB) leukemia. The conditions noted are these: 10 µM unless noted.
The test system of a further assay is UACC-62 melanoma. The conditions noted are these: 10 µM unless noted.
In a further assay the test system is TK-10 renal. The conditions noted are these: 10 µM unless noted.
The test system of the next assay is MCF7 breast. The conditions noted are these: 10 µM unless noted.
A further assay has as its system NCI-H226 lung. The conditions noted are these: 10 µM unless noted.
A further assay concerns 786-0 renal. The conditions noted are these: 10 µM unless noted.
The next assay deals with MDA-MB-231 breast. The conditions noted are these: 10 µM unless noted.
The test system of the next assay is SF-539 CNS. The conditions noted are these: 10 µM unless noted.
Another assay deals with M14 melanoma. The conditions noted are these: 10 µM unless noted.
Another assay deals with HCT-15 colon. The conditions noted are these: 10 µM.
The next assay relates to UO-31 renal. The conditions noted are these: 10 µM unless noted.
In another assay the test system is ACHN renal. The conditions noted are these: 10 µM unless noted.
The subject of the next assay is NCI/ADR-RES ovarian. The conditions noted are these: 10 µM unless noted.
Another assay relates to T-47D breast. The conditions noted are these: 10 µM unless noted.
The next assay relates to MDA-MB-435 melanoma. The conditions noted are these: 10 µM unless noted.
The next assay has as its system HCT-116 colon. The conditions noted are these: 10 µM unless noted.
The next assay concerns NCI-H460 lung. The conditions noted are these: 10 µM unless noted.
For another assay, the system named is SF-268 CNS. The conditions noted are these: 10 µM unless noted.
In the next assay the test system is SW-620 colon. The conditions noted are these: 10 µM unless noted.
Another assay relates to KM12 colon. The conditions noted are these: 10 µM unless noted.

Each structure is given as a SMILES string. Several values for one entry are separate records, joined by “and”; a condition that tells them apart may be missing. Equal entries are not always repeated. Compounds without any hit were thinned out: in the full panel of roughly 83,000, 20% have a hit.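 The endpoint reported here, percent growth, reads 100 for growth as untreated, 0 for no net growth and -100 for all cells dead.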 Activity calls are given as the source filed them. The calls were made as follows: active = growth percent below 10; inactive = the rest.

With `CCC(C#N)(CC)c1ccccc1`, the growth in the assay on HL-60(TB) leukemia is 102% (inactive).

`O=C1OC(Cc2ccccc2)C1c1ccccc1` (stereo unspecified): the growth in the assay on HL-60(TB) leukemia was 84.7% (inactive).

For the compound `NC(=O)CN1C(=O)C(Cc2ccccc2)N=C(c2cccc(O)c2)c2ccccc21` (stereo unspecified), the growth in the assay with UACC-62 melanoma is 97.8% [30 µM] (inactive); with TK-10 renal it was 102% [30 µM] (inactive); with MCF7 breast, 96.4% [30 µM] (inactive).

For `C/C=C1\CN2CCC34c5ccccc5N(C)C35OCC4(C(=O)OC)C1CC25` (stereo unspecified), the growth with UACC-62 melanoma was 82.9% [100 µM] (inactive) and -86% [100 µM] (active); in the assay with TK-10 renal it was 80.6% [100 µM] (inactive) and 13.9% [100 µM] (inactive); in the assay with MCF7 breast it was 77% [100 µM] (inactive) and -100% [100 µM] (active).

Regarding `Oc1cc(Nc2ccnc3cc(Cl)ccc23)c2ncccc2c1`, the growth with HL-60(TB) leukemia was 93.1% (inactive).

Take `CN(N)/N=N/c1nc[nH]c1C(N)=O`: the growth with UACC-62 melanoma was -13.9% [100 µM] (active) and 0.502% [100 µM] (active); in the assay on TK-10 renal, 5.8% [100 µM] (active) and 2.21% [100 µM] (active); with MCF7 breast it was 19% [100 µM] (inactive) and 4.05% [100 µM] (active).

For `O=C1NC(=O)C(CCC(=O)c2cccc3ccccc23)C(=O)N1`, the growth with UACC-62 melanoma was 77.1% [100 µM] (inactive) and 44.6% [100 µM] (inactive); with TK-10 renal it was 106% [100 µM] (inactive) and 8.08% [100 µM] (active); in the assay with MCF7 breast it was 91% [100 µM] (inactive) and 51.9% [100 µM] (inactive).

`CC12CC[C@H](O)C=C1/C(=N/O)CC1C2CCC2(C)C1CC[C@@H]2O` (stereo partly specified): the growth in the assay on NCI-H226 lung was 97.1% (inactive); in the assay on 786-0 renal it was 80.1% (inactive); in the assay on MDA-MB-231 breast, 108% (inactive); in the assay with SF-539 CNS, 100% (inactive); with M14 melanoma it was 95.7% (inactive); with HCT-15 colon, 97.9% (inactive). The growth in the assay with UACC-62 melanoma was 94.3% (inactive); with UO-31 renal it was 66.2% (inactive); in the assay with TK-10 renal it was 102% (inactive); in the assay with ACHN renal it was 95.5% (inactive); in the assay with NCI/ADR-RES ovarian, 101% (inactive); in the assay with T-47D breast, 77.6% (inactive). For the same compound, the growth with MDA-MB-435 melanoma is 90.7% (inactive); with MCF7 breast, 85.6% (inactive); in the assay on HCT-116 colon it was 93.3% (inactive).

For `CC1CCN(CCOc2ccc(CNc3ccc4nc(CCC5CCCCC5)[nH]c4c3)cc2)CC1`, the growth in the assay with HL-60(TB) leukemia was 5.83% (active).

For the compound `O=C(O)CN1C(=O)C(Cc2ccccc2)N=C(c2cccc(O)c2)c2ccccc21` (stereo unspecified), the growth in the assay on UACC-62 melanoma was 90.1% [30 µM] (inactive); in the assay on TK-10 renal, 96% [30 µM] (inactive); in the assay with MCF7 breast it was 79% [30 µM] (inactive).

Consider `CCCCCCCCCCCCCCCCCN`, for which the growth in the assay with HL-60(TB) leukemia was 95.9% (inactive).

`CCOC(=O)c1ccc(N(CCC(=O)O)C(C)=O)cc1`: the growth with HL-60(TB) leukemia was 117% (inactive).

For `CCOC(=O)C1C(c2ccccc2)C2(C#N)C(=N)OC1(C)C2(C#N)C#N` (stereo unspecified), the growth in the assay with UACC-62 melanoma was -70.2% [100 µM] (active) and -92.1% [100 µM] (active); in the assay on TK-10 renal, -32.2% [100 µM] (active) and -95.8% [100 µM] (active); in the assay on MCF7 breast it was -22.3% [100 µM] (active) and -82.1% [100 µM] (active).

For `Nc1nc2cc(O)ccc2n2cc3c(F)cccc3c12`, the growth in the assay on HL-60(TB) leukemia was 21.7% (inactive).

On to `CC(=O)[O][Hg][c]1nc2c(c(=O)n(C)c(=O)n2C)n1C`, for which the growth in the assay on NCI-H226 lung is 108% (inactive); in the assay with NCI-H460 lung, 98.8% (inactive); in the assay with 786-0 renal, 102% (inactive); in the assay on MDA-MB-231 breast, 102% (inactive); with SF-268 CNS it was 110% (inactive); in the assay on SF-539 CNS, 104% (inactive). Besides, the growth in the assay on M14 melanoma was 101% (inactive); with HCT-15 colon, 107% (inactive); with UACC-62 melanoma, 96.3% (inactive); in the assay on UO-31 renal, 104% (inactive); with TK-10 renal, 110% (inactive); in the assay with ACHN renal, 112% (inactive). The growth was 104% (inactive) in the assay with HL-60(TB) leukemia; 114% (inactive) in the assay on NCI/ADR-RES ovarian; 88.8% (inactive) in the assay with T-47D breast; 92.4% (inactive) in the assay on MDA-MB-435 melanoma; 71.1% (inactive) with SW-620 colon; 73.3% (inactive) with MCF7 breast. For the same compound, the growth in the assay with HCT-116 colon was 99.9% (inactive); in the assay with KM12 colon, 96.6% (inactive).

On to `COc1ccc(-c2ccc(-c3ccc(C(=N)N)cn3)o2)cc1Cl`, for which, in the assay on HL-60(TB) leukemia, the growth was -59.5% (active).

With `CSc1ccc2c(c1)N(CCC1CCCCN1C)c1ccccc1S2` (stereo unspecified), in the assay on HL-60(TB) leukemia, the growth was 86.1% (inactive).

For `N#CCN1C(=O)C(Cc2ccccc2)N=C(c2cccc(O)c2)c2ccc(Cl)cc21` (stereo unspecified), the growth with UACC-62 melanoma was 103% [30 µM] (inactive); in the assay with TK-10 renal, 102% [30 µM] (inactive); with MCF7 breast it was 100% [30 µM] (inactive).

`O=C1Nc2cc(-c3ccc(O)cc3)ccc2/C1=C/c1ccc[nH]1`: the growth in the assay with HL-60(TB) leukemia is -8.12% (active).

For `N#CCN1C(=O)C(CCC(N)=O)N=C(c2ccc(O)cc2)c2cc(Cl)ccc21` (stereo unspecified), the growth with UACC-62 melanoma was 91.5% [30 µM] (inactive); in the assay on TK-10 renal, 98.2% [30 µM] (inactive); with MCF7 breast, 93.4% [30 µM] (inactive).

Consider `O=C(O)CCC1N=C(c2cccc(O)c2)c2ccccc2NC1=O` (stereo unspecified), for which the values for the growth in the assay with UACC-62 melanoma and in the assay with TK-10 renal were 88.5% [30 µM] (inactive) and 96.4% [30 µM] (inactive), respectively.
